Assay outcomes (PubChem)
Sampled rows, rich in hits. Any-hit rate of the full collection: about 11%.
3T3 cytotox = kills NIH 3T3 cells. NIH 3T3 viability, CellTiter-Glo ATP luminescence, 48-72 h. 94,000 tested, 4.3% active. Potency, µM (highest dose often 96.7 µM), hits mostly inhibitors; further: nearly all actives have a fitted effect of over 55% in size
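NIH 3T3 cells at 400 cells/well received 23 nL of compound by pintool and were incubated 48 or 72 h at 37 °C. Viability was read as ATP-coupled CellTiter-Glo luminescence.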
hNpr1 antagonist = blocks ANP-stimulated signaling of human Npr1 receptor; Potency, µM (top dose mostly 46.3 µM), actives largely listed as inhibitors; AID 1347048; P16066; HEK293 hNpr1 GloSensor cGMP, ANP-stimulated luminescence; 76,000 tested, 1.6% active; calls by dose curve; further: nearly all actives have a fitted effect of over 60% in size
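HEK293 cells stably expressing human Npr1 and cGMP GloSensor pGS-40F, loaded 2 h with 2% GloSensor reagent, given compound 30 min at room temperature. Luminescence read before and 20 min after 0.1 nM hNppA.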
FLuc inh-1 = blocks purified firefly luciferase enzyme activity; P08659; Potency, µM (series often up to 115 µM), hits mostly inhibitors; purified P. pyralis luciferase, luminescence, biochemical; 76,000 tested, 2.5% active; further: nearly all actives have a fitted effect of over 65% in size
Target sequence (P08659 whole entry, looked up): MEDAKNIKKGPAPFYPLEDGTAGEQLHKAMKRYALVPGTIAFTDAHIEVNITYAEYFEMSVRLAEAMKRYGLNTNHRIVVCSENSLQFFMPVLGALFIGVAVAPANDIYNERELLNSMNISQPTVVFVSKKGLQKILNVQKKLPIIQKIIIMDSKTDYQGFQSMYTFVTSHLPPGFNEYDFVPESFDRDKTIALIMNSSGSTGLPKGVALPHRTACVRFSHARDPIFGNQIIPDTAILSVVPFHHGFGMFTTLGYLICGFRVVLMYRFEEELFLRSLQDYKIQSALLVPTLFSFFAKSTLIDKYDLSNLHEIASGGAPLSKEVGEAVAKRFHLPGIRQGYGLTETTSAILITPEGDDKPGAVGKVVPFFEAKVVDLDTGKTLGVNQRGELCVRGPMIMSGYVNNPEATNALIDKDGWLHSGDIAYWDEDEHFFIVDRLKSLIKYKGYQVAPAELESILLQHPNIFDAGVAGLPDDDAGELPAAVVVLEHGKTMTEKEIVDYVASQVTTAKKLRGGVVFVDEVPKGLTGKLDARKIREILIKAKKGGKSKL
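Purified 10nM P. pyralis luciferase with 10uM D-luciferin and 10uM ATP in 50mM Tris acetate pH 7.5, 10mM Mg acetate, 0.01% Tween-20, 0.05% BSA. qHTS titration; luminescence read by CCD imager.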
HEK293 tox = cytotoxic compounds in HEK 293 cells. AID 1345083. 94,000 tested, 6.6% active. HEK 293 viability, ATP luminescence (CellTiter-Glo), 48-72 h. Potency, µM (highest dose often 115 µM), hits mostly inhibitors; further: nearly all actives have a fitted effect of over 60% in size
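Luminescence from cellular ATP, measured with CellTiter-Glo, indicates HEK 293 viability. Cells plated at 250 cells/well are treated with compound for 48 or 72 hr at 37 degree Celsius before reagent addition.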
FLuc SDR no ATP = firefly luciferase binding stabilization, ATP absent | shares compounds with FLuc inh-1 | Purified FLuc-C-HiBiT, Nano-Glo HiBiT luminescence, no ATP | Potency, µM (titrated, usually from 32.7 µM), hits mostly activators | 1,300 tested, 7.8% active; further: nearly all actives have a fitted effect of over 55% in size
FLuc SDR ATP = stabilizes firefly luciferase with ATP present; shares compounds with FLuc inh-1; purified FLuc-C-HiBiT + ATP, HiBiT complementation luminescence; Potency, µM (doses to about 32.7 µM), usual class: activators; 1,300 tested, 8.7% active; AID 1963319;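 further: signal reports ligand binding via conformational change of the enzyme rather than luciferase catalysis; nearly all actives have a fitted effect of over 55% in size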
FLuc inh-2 = inhibitors of firefly luciferase enzymatic activity. shares compounds with FLuc inh-1. purified FLuc-C-HiBiT enzyme, luciferin luminescence. Potency, µM (top dose mostly 32.7 µM), actives largely listed as inhibitors. 1,300 tested, 42% active; further: nearly all actives have a fitted effect of over 70% in size
Each line names hits and unclear results; the compound was inactive in the other large screens (follow-up assays come after a bar, where shown). Unless noted, the call rests on the fitted dose curve; in most records, active means well fitted curve in the direction sought with a large enough effect; inconclusive means small, poorly fitted or top-dose-only effect, or another doubt; inactive means no such curve, though single readings can be large; an effect the other way counts as inactive or inconclusive.

Cc1c(-c2ccccc2F)[nH]c2ccc(CNC(=O)C3C=CCN3)cc12 (stereo not given)	3T3 cytotox inconclusive, FLuc inh-1 10µM, HEK293 tox inconclusive | FLuc SDR no ATP inactive | FLuc SDR ATP inactive | FLuc inh-2 inconclusive
COc1ccc(-c2cc(N3CCCC(NC(=O)c4ccc(OC)cc4OC)C3)n[nH]2)cc1 (stereo not given)	3T3 cytotox inconclusive, FLuc inh-1 13µM, HEK293 tox 45µM | FLuc SDR no ATP inactive | FLuc SDR ATP inactive | FLuc inh-2 inconclusive
COc1ccc(C(=O)NCCn2cccc2-c2nc(-c3ccccc3)no2)cc1	hNpr1 antagonist inconclusive, FLuc inh-1 2.5µM | FLuc SDR no ATP inconclusive | FLuc SDR ATP inconclusive | FLuc inh-2 2.8µM
O=C(O)c1ccc(-c2noc(-c3cccc(F)c3)n2)cc1	none (no result: 3T3 cytotox, hNpr1 antagonist, FLuc inh-1, HEK293 tox) | FLuc SDR no ATP inactive | FLuc SDR ATP inconclusive | FLuc inh-2 5µM
O=C(NCc1ccc(F)cc1)C1CCN(C(=O)c2ncn3c2COC(c2ccccc2)C3)CC1 (stereo not given)	FLuc inh-1 14µM | FLuc SDR no ATP inactive | FLuc SDR ATP inconclusive | FLuc inh-2 5.6µM
O=C(c1ccccc1)N1CCCC(C(=O)N2CCC(N3CCCC3=O)CC2)C1 (stereo not given)	none (no result: hNpr1 antagonist, FLuc inh-1)
O=C(O)C1CCc2nc(N3CCN(C(=O)C4CCC4)CC3)sc2C1 (stereo not given)	3T3 cytotox inconclusive, FLuc inh-1 6.3µM | FLuc SDR no ATP inactive | FLuc SDR ATP inconclusive | FLuc inh-2 8.8µM
O=C(C1CCCC1)N1CCN(CCn2nc3n(c2=O)CCCC3)CC1	none (no result: hNpr1 antagonist, FLuc inh-1)
CC(C)c1ccc(C(=O)N2CCc3[nH]nc(C(=O)NCCCc4ccccc4)c3C2)cc1	none
CC(C)OCCCNC(=O)CCC1CCN(C(=O)c2ccccc2F)CC1	none
COc1cccc(-c2noc(Nc3ccc4c(c3)OCCO4)n2)c1	hNpr1 antagonist 5.01µM, FLuc inh-1 0.316µM, HEK293 tox inconclusive | FLuc SDR no ATP inconclusive | FLuc SDR ATP inconclusive | FLuc inh-2 1.57µM
CC(C)(C)C(=O)N1CCCC(c2nn(-c3ccc(F)cc3)c(=O)[nH]2)C1 (stereo not given)	none
COc1ccc(-c2cc(N3CCCC(NC(=O)c4ccncc4)C3)n[nH]2)cc1 (stereo not given)	FLuc inh-1 13µM, HEK293 tox inconclusive | FLuc SDR no ATP inactive | FLuc SDR ATP inactive | FLuc inh-2 inconclusive
N#Cc1cccnc1N1CCCC(CO)(Cc2ccc(F)cc2F)C1 (stereo not given)	3T3 cytotox inconclusive, HEK293 tox inconclusive
Cc1ccc(NC(=O)N2CCCC(c3noc(COc4ccccc4)n3)C2)cc1C (stereo not given)	3T3 cytotox inconclusive, FLuc inh-1 3.98µM, HEK293 tox inconclusive | FLuc SDR no ATP inactive | FLuc SDR ATP inactive | FLuc inh-2 8.81µM
CCNC(=O)c1ccc2c(c1)C1(CCN(CC3CC3)C1)CN2Cc1ccccc1 (stereo not given)	3T3 cytotox inconclusive, HEK293 tox inconclusive
CCCN(CC1CCOC1)C(=O)c1ccccc1C(F)(F)F (stereo not given)	none
COc1cccc(-c2cc(-c3ccccc3OC)nc3c(C)noc23)c1	3T3 cytotox inconclusive, HEK293 tox inconclusive
COc1ccc(CN2CC3(C2)C(=O)N(Cc2cccc(Cl)c2)C(=O)[C@@H]2C[C@@H](O)CN23)c2ccccc12	3T3 cytotox inconclusive, HEK293 tox inconclusive
O=C(O)c1cccc(-c2noc(-c3cccc([N+](=O)[O-])c3)n2)c1	none (no result: 3T3 cytotox, hNpr1 antagonist, FLuc inh-1, HEK293 tox) | FLuc SDR no ATP 11µM | FLuc SDR ATP 0.0079µM | FLuc inh-2 0.007µM
COc1ccc(-c2cn3nc(N4CCCC(C(=O)NCc5ccccc5OC)C4)sc3n2)cc1 (stereo not given)	none (no result: 3T3 cytotox, hNpr1 antagonist, FLuc inh-1, HEK293 tox) | FLuc SDR no ATP inactive | FLuc SDR ATP inactive | FLuc inh-2 inconclusive
COCCNC(=O)c1nc2c(o1)CCN(Cc1ccc(F)c(Cl)c1)CC2	3T3 cytotox inconclusive, hNpr1 antagonist inconclusive, HEK293 tox inconclusive
